Hits are enriched below; roughly 3.7% of the tested compounds scored in any of these assays.
PTHR1 ag = agonists of human PTHR1 parathyroid hormone receptor; 410,000 tested, 0.075% active; HEK293 GP2 PTHR1 cells, GloSensor cAMP luminescence, 1 h; AID 743266; Q03431; Potency, µM (series often up to 115 µM), for the others: top-dose activation, actives largely listed as activators; also: potency is read from the fitted curve at half-maximal effect; nearly all actives have a fitted effect of over 55% in size
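HEK-293-derived GP2 cells expressing PTHR1 and a GloSensor cAMP reporter, 3,000/well, plated overnight, given luciferin plus IBMX (each 0.5 mM as added) for 1 h at 37 °C, then compound for 1 h at 37 °C. Luminescence was read after 15 min at room temperature.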
DRD3 antagonist = antagonists of human D3 dopamine receptor; D3R cells, DiscoveRx beta-arrestin luminescence, antagonist mode; stronger effect = lower value; 360,000 tested, 2.5% active; P35462; max response, negative = inhibition, %; in the data active = max response below about -50%; inconclusive = no clear call, values can overlap the other calls; also: % is scaled to controls: 0 for no effect and ±100 for the full control effect
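Cells expressing the human receptor were seeded at 1500 cells/well, incubated overnight at 37 degrees C in 5% CO2, then exposed to library compounds with dopamine controls for 90 minutes at 37 degrees C before luminescent detection.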
RGS4 inh = human RGS4 inhibition | Transcreener GDP fluorescence polarization, RGS4-accelerated GTP hydrolysis | Potency, µM (doses to about 114 µM), without a hit: at the top dose activity change, negative = inhibition, hits mostly inhibitors | 390,000 tested, 0.039% active | AID 504845; also: potency is read from the fitted curve at half-maximal effect; % is scaled to controls: 0 for no effect and ±100 for the full control effect; nearly all actives have a fitted effect of over 75% in size
Target sequence (P49798 whole entry, looked up): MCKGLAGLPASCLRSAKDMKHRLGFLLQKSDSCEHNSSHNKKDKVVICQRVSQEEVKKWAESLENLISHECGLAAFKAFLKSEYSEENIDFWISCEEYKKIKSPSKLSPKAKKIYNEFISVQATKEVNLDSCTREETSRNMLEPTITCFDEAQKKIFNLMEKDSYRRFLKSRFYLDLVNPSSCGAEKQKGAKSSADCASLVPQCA
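MLSMR compounds (23 nl, pin-transferred) preincubated 10 min at room temperature with a 500nM (2x) first reagent, then RGS4 at 900nM (2x) plus Transcreener GDP mix added; fluorescence polarization (620/688 nm) read before and after 90 min at 30 °C.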
DRD3 agonist = activates the human D3 dopamine receptor; 410,000 tested, 0.58% active; max activation, %; D3R DiscoveRx beta-arrestin cells, luminescence, 90 min; P35462; in the data active = max activation above about 30%; also: 0% is about no effect
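Cells at 1500/well, incubated overnight, then treated with pinned compounds (dopamine as control) for 90 min at 37 degrees C. DiscoveRx reagent added for 30 - 60 minutes at room temperature; luminescence read.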
BRCA1 expr act = BRCA1 expression activation; 380,000 tested, 1.1% active; Potency, µM (doses to about 46.1 µM), for the others: top-dose activation, usual class: activators; MCF7-BRCA1-FFLuc reporter, luminescence, 48 h; response scale: scaled: vehicle 0%, 10 µM genistein 100%; also: potency is read from the fitted curve at half-maximal effect; nearly all actives have a fitted effect of over 80% in size
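Luminescence from a BRCA1-driven firefly luciferase in MCF7 cells was read after 48 h compound exposure at 37 C. Data normalized against DMSO and a 10microM genistein activation control, then curve-fitted across the titration.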
B2AR arrestin = agonists driving beta-arrestin recruitment to human beta2-adrenergic receptor | P07550 | beta-arrestin recruitment to beta2AR, cell-based reporter | 330,000 tested, 0.02% active | Potency, µM (doses to about 46.1 µM), for the others: at the top dose activation, actives largely listed as activators;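 also: potency is read from the fitted curve at half-maximal effect; 0% = DMSO controls and full agonism = EC100 isoproterenol or metaproterenol; nearly all actives have a fitted effect of over 65% in size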
Target sequence (P07550 whole entry, looked up): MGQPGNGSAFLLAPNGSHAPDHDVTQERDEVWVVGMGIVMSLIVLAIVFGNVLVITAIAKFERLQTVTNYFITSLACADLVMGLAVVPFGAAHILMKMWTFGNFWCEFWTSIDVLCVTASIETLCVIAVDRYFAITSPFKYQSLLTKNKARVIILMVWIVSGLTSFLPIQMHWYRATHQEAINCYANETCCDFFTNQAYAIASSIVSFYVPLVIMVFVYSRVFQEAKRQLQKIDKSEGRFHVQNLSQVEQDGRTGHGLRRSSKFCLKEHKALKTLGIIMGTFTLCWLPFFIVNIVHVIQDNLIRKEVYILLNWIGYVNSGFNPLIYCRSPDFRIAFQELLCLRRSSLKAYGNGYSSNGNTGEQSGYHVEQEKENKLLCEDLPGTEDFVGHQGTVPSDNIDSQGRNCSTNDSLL
Active calls of the source: *; i = inactive; ? = inconclusive; · = no result given; [ ] = another dose, or the depositor's remark. Unless noted, calls follow the shape of the dose curve; as a rule, active = well fitted curve in the direction sought with a large enough effect; inconclusive = small, poorly fitted or top-dose-only effect, or another doubt; inactive = no such curve, though single readings can be large; an effect the other way counts as inactive or inconclusive.

SMILES | PTHR1 ag | DRD3 antagonist | RGS4 inh | DRD3 agonist | BRCA1 expr act | B2AR arrestin
COc1ccc(CN2CCC(C(=O)Nc3ccc(Oc4cccnc4)cc3)CC2)cc1 | -3.2% | -26.3 | 9.1% | -8.3 | -26.2% | -0.1%
Nc1nc(OCc2ccccc2)c2[nH]cnc2n1 | 3.8% | -120.6* | 5.7%[56.9 µM] | -95.5 | 9.1% | ·
COc1ccc(/C=C(/C#N)c2nc(-c3ccc(-c4ccccc4)cc3)cs2)cc1OC | -1.1% | · | 1.4% | 9.4 | · | ·
Cc1nc(SCC(=O)NCC2CCCO2)c2c3c(sc2n1)CCCC3 (stereo not given) | -1.9% | 1.0 | -19.8% | 7.5 | -27.5% | 0.5%
O=c1[nH]c2ccccc2c(O)c1SCCO | -39.6% | -3.6 | -3.2% | -1.0 | -2.9% | -0.7%
COc1ccc(-c2nn(Cc3ccccc3)cc2C(=O)N2CCN(c3ncccn3)CC2)cc1 | -16.2% | 13.5 | -10.9% | -0.6 | 2.4% | -1.2%
O=c1[nH]c(=O)n([C@H]2CCCO2)cc1F | · | · | · | -5.6 | · | ·
Nc1nc(Sc2ccc([N+](=O)[O-])c3nonc23)c2[nH]cnc2n1 | -42.5% | -59.8* | -120.1% | -11.0 | -92.0% | ·
NC(N)=NCC1COC2(CCCCC2)O1 (stereo not given) | · | · | · | 3.1 | · | ·
CC(C)C(=O)NCc1cc(-c2ccccc2)no1 | 14.5% | 3.9 | 0.1% | -0.8 | 13.0% | -0.2%
Fc1ccc(Nc2cncc(-c3ccsc3)c2)cc1Cl | -18.7% | -51.9* | · | -13.5 | -19.9% | ·
CC1CCN(S(=O)(=O)c2ccc(S(=O)(=O)N3CCCC3)cc2)CC1 | -24.0% | 5.7 | -28.6% | 34.2* | 23.0% | 3.5%
Cn1nnnc1SCc1csc(Nc2ccccc2)n1 | i | -7.1 | -36.0% | -7.2 | 12.6µM* | -0.5%
Brc1ccc(-c2cn3cccnc3n2)cc1 | -18.1% | -6.3 | 21.1% | -8.0 | 3.55µM* | 5.6%
Cc1ccc(CNc2ccc(-c3nc(-c4ccco4)no3)cc2[N+](=O)[O-])cc1 | i | · | -12.3% | 2.1 | 0.0% | ·
CC(C)c1nnc(NC(=O)COc2ccccc2[N+](=O)[O-])s1 | i | -24.3 | -4.2% | -5.5 | 10µM* | 0.3%
Cc1cc(C(=O)N/N=C/c2cccc([N+](=O)[O-])c2)c(C)n1-c1ccccc1 | -6.0% | -5.8 | -16.2% | 5.6 | 44.9% | 0.2%
COc1ccc(CN2C3CCCC2CC(NC(=O)Nc2cccc(C)c2)C3)cc1 (stereo not given) | -7.8% | -77.6* | 56.7% | -0.5 | -28.9% | -0.7%
Clc1cccc(C2Nc3cccc4cccc(c34)N2)c1Cl | -16.4% | 3.3 | ? | -5.5 | -50.9% | 2.82µM*
Cc1occc1C(=O)N/N=C/c1ccc(OCc2ccccc2)cc1 | -12.4% | -14.0 | 12.5% | -1.5 | 6.31µM* | -0.2%
COc1cnc(-c2ccccn2)nc1Oc1ccc(Cl)c2ccccc12 | -19.1%[57.5 µM] | -93.6* | -30.9% | -6.8 | -102.8% | -0.3%
CCOc1ccc(-c2nnc(NC(=O)C3CCCC3)o2)cc1 | -11.2% | -105.4* | -24.7% | -6.2 | ? | 0.1%
CN1C(=O)[C@@](O)(c2cn(C)c3ccccc23)c2cc(F)ccc21 | -28.9% | 15.4 | · | 0.1 | · | ·
COCC(=O)N(C)C[C@H]1N[C@@](C)(C(=O)OC)[C@H]2C(=O)N(Cc3ccccc3)C(=O)[C@@H]12 | -10.4% | 6.1 | -5.2% | 7.9 | 3.6% | -1.0%
C[C@]12CC[C@H]3[C@@H](CCC4=CC(=O)CC[C@@]43C)[C@@H]1CC[C@@H]2C(=O)CO | -6.2% | -88.5* | -38.7% | -90.8 | -9.8% | -1.0%
SMILES | PTHR1 ag | DRD3 antagonist | RGS4 inh | DRD3 agonist | BRCA1 expr act | B2AR arrestin
CN1OC[C@@H]2CN(C(=O)C(C)(C)C)[C@H](c3ccc(-c4cc5ccccc5o4)cc3)C[C@@H]21 | -24.2% | 0.0 | · | -6.5 | 0.0% | ·
Cc1cccc(-n2[nH]c3c4c(ccc3c2=O)C(=O)c2ccccc2C4=O)c1 | i | -64.1* | 2.9% | -5.1 | -5.0% | 3.6%
Cc1ccc(C(=O)c2c3ccccc3[n+]([O-])n2CCC(N)=O)cc1 | i | 25.5 | 8.3% | 4.1 | 10.4% | -1.0%
CC(CN1CCN(CCOCCO)CC1)CN1c2ccccc2Sc2ccc(Cl)cc21 (stereo not given) | i | -116.9* | · | -7.4 | -83.5% | ·
Fc1cc(Br)ccc1COc1ccc(-c2nnco2)cc1 | -9.0% | 1.3 | 8.3% | 7.6 | 6.31µM* | -0.2%
C=CCOC(=O)N1CCC2CC1c1c(-c3ccc(C(F)(F)F)cc3)cccc12 (stereo not given) | -5.7% | 28.4 | · | 5.6 | 3.9% | ·
CC1(C)CC(=O)C2=C(C1)Nc1ccccc1NC2c1ccccc1F (stereo not given) | -15.4% | 5.7 | -21.1% | 7.2 | -13.1% | 0.0%
CCCOc1ccc(-c2nc(=S)[nH][nH]2)cc1 | -11.0%[57.5 µM] | -4.5 | ? | -10.3 | 3.55µM* | -0.3%
Cc1ccc(OCc2ccc(C(=O)NCC3CCCO3)cc2)cc1 (stereo not given) | -94.4% | 13.2 | 5.5% | 8.5 | 23.0% | 0.3%
COCc1cc(C)nc2sc3c(=O)n(-c4ccccc4C(F)(F)F)nnc3c12 | -22.0% | · | 3.6% | 1.3 | · | ·
CN1CCN(CCCN2c3ccccc3Sc3ccc(Cl)cc32)CC1 | 23.4% | -102.0* | ? | · | -78.9% | ·
COc1ccc(NC(=O)CSc2oc(-c3ccc(C)cc3)nc2S(=O)(=O)c2ccc(C)cc2)c(OC)c1 | i | · | -17.3% | 2.2 | · | ·
Fc1ccc(-c2nc3ccc(Br)cn3c2Cc2cccc(F)c2)cc1 | i | 0.0 | · | 3.0 | 58.9% | ·
COCC(=O)Nc1c(C(=O)Nc2ccc3c(c2)OCCO3)oc2ccccc12 | i | 9.3 | 12.8% | 2.3 | ? | ?
Cc1ccc(C(=O)N2CCN(CCNC(=O)C(=O)NC(C)C)CC2)cc1 | i | -21.1 | -3.8% | -12.2 | 30.2% | -0.2%
O=C1CC(c2ccco2)CC(O)=C1C=Nc1ccccc1-c1ccccc1 (stereo not given) | -11.8% | -104.8* | -35.2% | -13.9 | -8.7% | 0.0%
O=C(NCCN1CCN(S(=O)(=O)c2ccccc2)CC1)C(=O)Nc1ccc(F)cc1 | i | -11.2 | -0.2% | -9.7 | -3.2% | -0.5%
CCOC(=O)C1CCN(Cc2ccc(OC)c(OCc3ccccc3)c2)CC1 | -47.1% | -64.6* | 25.5% | -18.2 | -1.7% | -0.4%

High-throughput results (PubChem)
